PubChem BioAssay AID1159580 (chemical genetic matrix, 2015)
In all, about 5,500 compounds went through this assay and about 2,000 (36%) were called active. Roughly 18% stayed inconclusive and do not appear here. No stated cut-off is given here; in the data, active means normalized growth mostly below about 0.91 (no sharp cut-off); inconclusive means no clear call, values can overlap the other calls; inactive means mostly above about 0.92. The list shows a part of the results.

Assay: chemical genetic growth profiling, strain panel (AID 1159580);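 further: tested at 20 µM; growth read once vehicle control cultures reached saturation at 30 °C; 1 = growth at the plate median or of vehicle wells; lower values mean less growth of the strain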
Conditions: growth OD

Measured: normalized growth

CNC(=O)O/N=C\C(C)(C)SC
inactive: S. cerevisiae deletion strains, locus YJR043C, strain POL32, hits give low values 1.03 | S. cerevisiae deletion strains, locus YJR075W, strain HOC1, hits give low values 1.02 | S. cerevisiae deletion strains, locus YKL009W, strain mrt4, hits give low values 1.02 | S. cerevisiae deletion strains, locus YKL068W, hits give low values 0.998 | S. cerevisiae deletion strains, locus YKL085W, strain MDH1 (second series), hits give low values 0.996 | S. cerevisiae deletion strains, locus YKL085W, strain MDH1, hits give low values 0.996 | S. cerevisiae deletion strains, locus YKL160W, strain elf1, hits give low values 1 | S. cerevisiae deletion strains, locus YKL190W, strain CNB1, hits give low values 0.991 | S. cerevisiae deletion strains, locus YKR001C, strain vps1, hits give low values 1.01 | S. cerevisiae deletion strains, locus YKR026C, strain gcn3, hits give low values 1 | S. cerevisiae deletion strains, locus YKR091W, strain srl3, hits give low values 1 | S. cerevisiae deletion strains, locus YLL001W, strain dnm1, hits give low values 0.988 | S. cerevisiae deletion strains, locus YLL026W, hits give low values 0.997 | S. cerevisiae deletion strains, locus YLL041C, strain sdh2, hits give low values 1 | S. cerevisiae deletion strains, locus YLR027C, strain aat2, hits give low values 1.01 | S. cerevisiae deletion strains, locus YLR039C, strain RIC1, hits give low values 1.02 | S. cerevisiae deletion strains, locus YLR058C, strain SHM2, hits give low values 1.01 | S. cerevisiae deletion strains, locus YLR102C, strain apc9, hits give low values 0.986 | S. cerevisiae deletion strains, locus YLR221C, strain rsa3, hits give low values 1.01 | S. cerevisiae deletion strains, locus YLR258W, strain gsy2, hits give low values 0.996 | S. cerevisiae deletion strains, locus YLR262C, strain YPT6 (second series), hits give low values 1.01 | S. cerevisiae deletion strains, locus YLR262C, strain YPT6, hits give low values 1.06 | S. cerevisiae deletion strains, locus YLR268W, strain sec22, hits give low values 0.991 | S. cerevisiae deletion strains, locus YLR320W, strain mms22, hits give low values 0.999 | S. cerevisiae deletion strains, locus YLR330W, strain CHS5, hits give low values 1.01 | S. cerevisiae deletion strains, locus YLR342W, strain FKS1 (second series), hits give low values 1 | S. cerevisiae deletion strains, locus YLR342W, strain FKS1, hits give low values 1 | S. cerevisiae deletion strains, locus YLR357W, strain rsc2, hits give low values 0.986 | S. cerevisiae deletion strains, locus YLR370C, strain arc18, hits give low values 1.01 | S. cerevisiae deletion strains, locus YLR371W, strain rom2, hits give low values 0.978 | S. cerevisiae deletion strains, locus YLR384C, strain iki3, hits give low values 0.991 | S. cerevisiae deletion strains, locus YLR418C, strain cdc73, hits give low values 1.01 | S. cerevisiae deletion strains, locus YML016C, strain PPZ1, hits give low values 1.01 | S. cerevisiae deletion strains, locus YML032C, strain rad52, hits give low values 0.993 | S. cerevisiae deletion strains, locus YML120C, strain ndi1, hits give low values 1.01 | S. cerevisiae deletion strains, locus YML124C, strain tub3, hits give low values 0.996 | S. cerevisiae deletion strains, locus YMR058W, strain fet3, hits give low values 1.01 | S. cerevisiae deletion strains, locus YMR078C, strain ctf18, hits give low values 0.992 | S. cerevisiae deletion strains, locus YMR125W, strain sto1, hits give low values 0.996 | S. cerevisiae deletion strains, locus YMR129W, hits give low values 1.01 | S. cerevisiae deletion strains, locus YMR205C, strain PFK2, hits give low values 0.975 | S. cerevisiae deletion strains, locus YMR223W, strain ubp8, hits give low values 0.995 | S. cerevisiae deletion strains, locus YMR231W, strain pep5, hits give low values 1 | S. cerevisiae deletion strains, locus YMR263W, strain SAP30, hits give low values 1.01 | S. cerevisiae deletion strains, locus YMR307W, strain GAS1, hits give low values 1.02 | S. cerevisiae deletion strains, locus YNL067W, strain RPL9B, hits give low values 1.01 | S. cerevisiae deletion strains, locus YNL071W, strain lat1, hits give low values 1.01 | S. cerevisiae deletion strains, locus YNL128W, strain TEP1, hits give low values 1.01 | S. cerevisiae deletion strains, locus YNL153C, strain GIM3, hits give low values 1 | S. cerevisiae deletion strains, locus YNL209W, strain ssb2, hits give low values 1.01 | S. cerevisiae deletion strains, locus YNL233W, strain BNI4, hits give low values 1.02 | S. cerevisiae deletion strains, locus YNL248C, strain rpa49, hits give low values 0.992 | S. cerevisiae deletion strains, locus YNL250W, strain rad50, hits give low values 0.989 | S. cerevisiae deletion strains, locus YNL271C, strain bni1, hits give low values 0.992 | S. cerevisiae deletion strains, locus YNL298W, strain CLA4, hits give low values 0.983 | S. cerevisiae deletion strains, locus YNL307C, strain MCK1, hits give low values 0.989 | S. cerevisiae deletion strains, locus YNL322C, strain KRE1 (second series), hits give low values 0.999 | S. cerevisiae deletion strains, locus YNL322C, strain KRE1, hits give low values 1.01 | S. cerevisiae deletion strains, locus YNR049C, strain mso1, hits give low values 1 | S. cerevisiae deletion strains, locus YNR052C, strain pop2, hits give low values 0.987 | S. cerevisiae deletion strains, locus YOL006C, strain TOP1, hits give low values 1.1 | S. cerevisiae deletion strains, locus YOL012C, strain htz1 0.971 | S. cerevisiae deletion strains, locus YOL147C, strain pex11, hits give low values 0.981 | S. cerevisiae deletion strains, locus YOR001W, strain rrp6, hits give low values 1.01 | S. cerevisiae deletion strains, locus YOR061W, strain CKA2, hits give low values 1 | S. cerevisiae deletion strains, locus YOR069W, strain VPS5, hits give low values 0.998 | S. cerevisiae deletion strains, locus YOR070C, strain gyp1, hits give low values 1 | S. cerevisiae deletion strains, locus YOR080W, strain dia2, hits give low values 0.996 | S. cerevisiae deletion strains, locus YOR083W, strain WHI5, hits give low values 0.999 | S. cerevisiae deletion strains, locus YOR106W, strain vam3, hits give low values 0.996 | S. cerevisiae deletion strains, locus YOR136W, strain idh2, hits give low values 1.01 | S. cerevisiae deletion strains, locus YOR144C, strain elg1, hits give low values 0.983 | S. cerevisiae deletion strains, locus YOR184W, strain ser1, hits give low values 1 | S. cerevisiae deletion strains, locus YOR265W, strain rbl2, hits give low values 1.03 | S. cerevisiae deletion strains, locus YOR270C, strain vph1, hits give low values 1 | S. cerevisiae deletion strains, locus YOR290C, strain snf2, hits give low values 0.994 | S. cerevisiae deletion strains, locus YOR316C, strain cot1, hits give low values 0.987 | S. cerevisiae deletion strains, locus YPL051W, strain arl3, hits give low values 1 | S. cerevisiae deletion strains, locus YPL055C, strain LGE1, hits give low values 1.05 | S. cerevisiae deletion strains, locus YPL078C, strain atp4, hits give low values 1 | S. cerevisiae deletion strains, locus YPL106C, strain sse1, hits give low values 0.996 | S. cerevisiae deletion strains, locus YPL240C, strain hsp82, hits give low values 1.01 | S. cerevisiae deletion strains, locus YPL241C, strain CIN2, hits give low values 0.999 | S. cerevisiae deletion strains, locus YPR119W, strain clb2, hits give low values 0.986 | S. cerevisiae deletion strains, locus YPR141C, strain kar3, hits give low values 0.996 | S. cerevisiae deletion strains, locus YPR163C, strain tif3, hits give low values 0.983 | S. cerevisiae deletion strains, locus YPR167C, strain met16, hits give low values 0.99 | S. cerevisiae deletion strains, strain wtn01, hits give low values 0.997 | S. cerevisiae strains, strain wild type, hits give low values 1
